Assay results from PubChem BioAssay.
Values joined by “and” are separate entries in the source; they are usually repeats but may differ in a detail not shown here. Equal values may be shown once. Results filed as inconclusive are left out. Active and inactive are the calls of the source.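 Rule for the calls, unless noted: active = normalized viability below 100% at a tested concentration; inactive = the rest.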

Columns and labels:
[1] = growth inhibition of DIPG glioma cells, dose response, cell-based, SU-DIPG-XVII, MIPE5.0, CellTiter-Glo, qHTS (AID 1347060; cut-off not given, nearly all actives have AC50 up to about 26 µM;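 for AC50: cells exposed to compound for 48 hours before viability readout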); conditions: SU-DIPG-XVII viability, CellTiter-Glo ATP luminescence
[2] = growth inhibition of DIPG glioma cells, dose response, cell-based, SU-DIPG-XIII, MIPE4.0, CellTiter-Glo, qHTS (AID 1347061; cut-off not given, nearly all actives have AC50 up to about 37 µM;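 note: cells exposed to compound for 48 hours before readout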); conditions: SU-DIPG-XIII viability, CellTiter-Glo ATP luminescence
[3] = growth inhibition of DIPG glioma cells, dose response, cell-based, JHH-DIPG-1, MIPE4.0, CellTiter-Glo, qHTS (AID 1347062; cut-off not given, nearly all actives have AC50 up to about 27 µM;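 for AC50: cells exposed to compound for two days before readout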); conditions: JHH-DIPG-1 viability, CellTiter-Glo ATP luminescence
[4] = growth inhibition of DIPG glioma cells, dose response, cell-based, SU-DIPG-IV, MIPE4.0, CellTiter-Glo, qHTS (AID 1347063; cut-off not given, nearly all actives have AC50 up to about 30 µM;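 note: compound exposure lasted 48 hours before the viability readout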); conditions: SU-DIPG-IV viability, CellTiter-Glo ATP luminescence
[5] = growth inhibition of DIPG glioma cells, dose response, cell-based, SU-DIPG-XIII, MIPE5.0, CellTiter-Glo, qHTS (AID 1347064; cut-off not given, nearly all actives have AC50 up to about 23 µM;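 for AC50: cells exposed to compound for 48 hours before the viability read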); conditions: SU-DIPG-XIII viability, CellTiter-Glo ATP luminescence
[6] = viability loss in pontine glioma line – cell-based, SU-DIPG-XXV, MIPE5.0, CellTiter-Glo, qHTS, dose response (AID 1347065; cut-off not given, nearly all actives have AC50 up to about 26 µM;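 note: cells exposed to compound for 48 hours before ATP readout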); conditions: CellTiter-Glo ATP luminescence
[7] = SU-DIPG-VI glioma cell viability, MIPE4.0 library, CellTiter-Glo luminescence, qHTS (AID 1347066; cut-off not given, nearly all actives have AC50 up to about 30 µM;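 note: cells exposed to compound for 48 hours before readout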); conditions: CellTiter-Glo ATP luminescence
[8] = JHH-DIPG-1 glioma cell viability, MIPE5.0 library, CellTiter-Glo luminescence, qHTS (AID 1347067; cut-off not given, nearly all actives have AC50 up to about 26 µM;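 note: cells exposed to compound for 48 hours before readout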); conditions: JHH-DIPG-1 glioma viability, CellTiter-Glo ATP luminescence
[9] = modifiers of HSF1 nuclear foci, imaging, Selleck Cancer Library (AID 1347162; in the data active = plate-normalised HSF1 focus index below about 0.46); conditions: human cells, at 10 µM; SSMD: measured here: HSF1 foci SSMD mean; cell count: measured here: cell number; plate-normalised HSF1 focus index: stronger effect = lower value
[10] = ovarian cancer cell viability with rucaparib, profiling panel, oncology-focused library, rucaparib conditional (AID 1508598); conditions: patient-derived ovarian cancer cells, CellTiter-Glo viability, 144 h, stronger effect = lower value
[11] = LFS_MB_P medulloblastoma growth inhibition, cell-based, chromothripsis tumors, cisplatin or BGB combos (AID 1671449; in the data active = inhibition above about 80%;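 note: cells exposed for 96 hours; 0% = vehicle DMSO and 100% = killing by high DMSO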); conditions: LFS_MB_P medulloblastoma cells
[12] = HDN33 neuroblastoma growth inhibition, cell-based, chromothripsis tumors, cisplatin or BGB combos (AID 1671450; in the data active = inhibition above about 80%;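 note: cells exposed to compound for four days; 0% = vehicle DMSO and 100% = cell killing by high DMSO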); conditions: HDN33 neuroblastoma cells, stronger effect = higher value
[13] = ICB984 medulloblastoma cell growth inhibition, synergistic combos for chromothripsis tumors, cisplatin or BGB combos (AID 1671451; call rule not given here;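 note: cells exposed for 96 hours before readout; 0% = vehicle DMSO and 100% = killing by high DMSO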); conditions: ICB984 medulloblastoma cells, drug combinations, stronger effect = higher value
[14] = HTB85 osteosarcoma cell growth inhibition, synergistic combos for chromothripsis tumors, BGB or cisplatin IC20 combos (AID 1671453; in the data active = inhibition above about 80%;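 note: cells exposed for 96 hours before readout; 0% = vehicle DMSO and 100% = high DMSO killing control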); conditions: HTB85 osteosarcoma cells, drug combinations, stronger effect = higher value
[15] = MDA-MB-436 breast carcinoma cell growth inhibition, synergistic combos for chromothripsis tumors, BGB or cisplatin combos (AID 1671458; call rule not given here;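 note: cells exposed for 96 hours; 0% = vehicle DMSO and 100% = killing by high DMSO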); conditions: MDA-MB-436 breast carcinoma growth inhibition, drug combinations, stronger effect = higher value
[16] = growth inhibition of BT084 medulloblastoma cells, cell-based, ICGC_MB145, cisplatin and BGB IC40 combos (AID 1671461; in the data active = inhibition above about 80%;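 note: cells exposed to drugs for 96 hours; 0% = vehicle DMSO and 100% = high DMSO full killing control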); conditions: drug combinations, stronger effect = higher value
[17] = growth inhibition of RCMB18 medulloblastoma cells, cell-based, cisplatin and BGB IC40 combos (AID 1671462; in the data active = inhibition above about 80%;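 note: cells exposed to compound for four days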); conditions: stronger effect = higher value
[18] = SU-DIPG-XXV glioma cell viability, MIPE5.0 library, qHTS (AID 1347068; cut-off not given, nearly all actives have IC50 up to about 30 µM)
[19] = sensitizers of A549 cells to miR-34 induction, primary screen, imaging, A549 dox-inducible miR-34, nuclei and caspase counts (AID 1347080;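 active = compounds whose cell count with miR-34 switched on is under 0.7 times the count with it off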); conditions: A549 miR-34 inducible, Hoechst nuclei count, 48 h
[20] = survival rescue of mitochondrial mutant cells in low glucose, primary screen, MELAS cybrids, Rieske KO mouse fibroblasts, CellTiter-Glo (AID 1508586;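 active = mean z-score across replicates of 1.96 or higher in either the MELAS or the Rieske mutant cell line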;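 note: z relative to plate mean and SD of compound and empty wells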)

O=C(/C=C/c1cccc(S(=O)(=O)Nc2ccccc2)c1)NO
AC50 [1]: 2090 nM (active) | AC50 [2]: 15200 nM (active) | AC50 [3]: 7620 nM (active) | AC50 [4]: 3400 nM (active) | AC50 [5]: 661 nM (active) | AC50 [6]: 742 nM (active) | AC50 [7]: 3820 nM (active) | AC50 [8]: 742 nM (active) | SSMD [9]: -3.23 | cell count [9]: 7740 | plate-normalised HSF1 focus index [9]: 0.885 (inactive) | viability ([10]; at 0.000305 µM, OCI-C5x cells, with rucaparib 10 µM, 100% = cells with rucaparib alone): 104% (inactive) | viability ([10]; at 0.000305 µM, OCI-C5x cells, without rucaparib): 114% (inactive) | viability ([10]; at 0.000305 µM, OCI-P5x cells, with rucaparib 20 µM, 100% = cells with rucaparib alone): 106% (inactive) | viability ([10]; at 0.000305 µM, OCI-P5x cells, without rucaparib): 94% (active) | viability ([10]; at 0.00122 µM, OCI-C5x cells, with rucaparib 10 µM, 100% = cells with rucaparib alone): 98.8% (active) | viability ([10]; at 0.00122 µM, OCI-C5x cells, without rucaparib): 117% (inactive) | viability ([10]; at 0.00122 µM, OCI-P5x cells, with rucaparib 20 µM, 100% = cells with rucaparib alone): 113% (inactive) | viability ([10]; at 0.00122 µM, OCI-P5x cells, without rucaparib): 100% (inactive) | viability ([10]; at 0.00488 µM, OCI-C5x cells, with rucaparib 10 µM, 100% = cells with rucaparib alone): 114% (inactive) | viability ([10]; at 0.00488 µM, OCI-C5x cells, without rucaparib): 117% (inactive) | viability ([10]; at 0.00488 µM, OCI-P5x cells, with rucaparib 20 µM, 100% = cells with rucaparib alone): 101% (inactive) | viability ([10]; at 0.00488 µM, OCI-P5x cells, without rucaparib): 95% (active) | viability ([10]; at 0.0195 µM, OCI-C5x cells, with rucaparib 10 µM, 100% = cells with rucaparib alone): 104% (inactive) | viability ([10]; at 0.0195 µM, OCI-C5x cells, without rucaparib): 119% (inactive) | viability ([10]; at 0.0195 µM, OCI-P5x cells, with rucaparib 20 µM, 100% = cells with rucaparib alone): 90.8% (active) | viability ([10]; at 0.0195 µM, OCI-P5x cells, without rucaparib): 88.4% (active) | viability ([10]; at 0.0781 µM, OCI-C5x cells, with rucaparib 10 µM, 100% = cells with rucaparib alone): 97.6% (active) | viability ([10]; at 0.0781 µM, OCI-C5x cells, without rucaparib): 112% (inactive) | viability ([10]; at 0.0781 µM, OCI-P5x cells, with rucaparib 20 µM, 100% = cells with rucaparib alone): 77.4% (active) | viability ([10]; at 0.0781 µM, OCI-P5x cells, without rucaparib): 75.3% (active) | viability ([10]; at 0.313 µM, OCI-C5x cells, with rucaparib 10 µM, 100% = cells with rucaparib alone): 77% (active) | viability ([10]; at 0.313 µM, OCI-C5x cells, without rucaparib): 75.9% (active) | viability ([10]; at 0.313 µM, OCI-P5x cells, with rucaparib 20 µM, 100% = cells with rucaparib alone): 43.7% (active) | viability ([10]; at 0.313 µM, OCI-P5x cells, without rucaparib): 63.5% (active) | viability ([10]; at 1.25 µM, OCI-C5x cells, with rucaparib 10 µM, 100% = cells with rucaparib alone): 12.7% (active) | viability ([10]; at 1.25 µM, OCI-C5x cells, without rucaparib): 12.1% (active) | viability ([10]; at 1.25 µM, OCI-P5x cells, with rucaparib 20 µM, 100% = cells with rucaparib alone): 17.8% (active) | viability ([10]; at 1.25 µM, OCI-P5x cells, without rucaparib): 35.8% (active) | viability ([10]; at 5 µM, OCI-C5x cells, with rucaparib 10 µM, 100% = cells with rucaparib alone): 5.06% (active) | viability ([10]; at 5 µM, OCI-C5x cells, without rucaparib): 5.35% (active) | viability ([10]; at 5 µM, OCI-P5x cells, with rucaparib 20 µM, 100% = cells with rucaparib alone): 2.89% (active) | viability ([10]; at 5 µM, OCI-P5x cells, without rucaparib): 3.18% (active) | inhibition ([11]; at 0.5 µM, stronger effect = higher value): 40.5% (inactive) | inhibition ([11]; measured here: combination with BGB IC20, at 0.005 µM): -0.936% | inhibition ([11]; measured here: combination with BGB IC40, at 0.005 µM): -11.3% | inhibition ([11]; measured here: combination with BGB IC40, at 0.05 µM): -18.3% | inhibition ([11]; measured here: combination with cisplatin, at 0.5 µM, stronger effect = higher value): 101% | inhibition ([11]; measured here: combination with cisplatin, at 5 µM, stronger effect = higher value): 112% | inhibition ([12]; BGB combo, at 5 µM): 99.6% | inhibition ([12]; at 0.5 µM): 28.3% (inactive) | inhibition ([12]; cisplatin combo, at 5 µM): 99.8% | inhibition ([12]; measured here: with BGB IC20 combination, at 0.5 µM): 17.9% | inhibition ([12]; measured here: with cisplatin IC20 combination, at 0.5 µM): 21.7% | inhibition ([12]; single agent, at 5 µM): 99.8% | inhibition ([13]; BGB IC20 combo, at 0.005 µM): 18.9% | inhibition ([13]; BGB IC40 combo, at 0.005 µM): 36.1% | inhibition ([13]; BGB IC40 combo, at 0.05 µM): 94.9% | inhibition ([13]; at 0.5 µM): -22.2% (inactive) | inhibition ([13]; cisplatin combo, at 0.05 µM): 94.8% | inhibition ([13]; cisplatin combo, at 0.5 µM): -34.3% | inhibition ([13]; cisplatin combo, at 5 µM): -34.9% | inhibition ([13]; measured here: 5 uM single agent, at 5 µM): -35.3% | inhibition ([14]; at 0.5 µM): 34.5% (inactive) | inhibition ([14]; measured here: with BGB IC20, at 0.5 µM): 8.9% | inhibition ([14]; measured here: with BGB IC20, at 5 µM): 99.2% | inhibition ([14]; measured here: with cisplatin IC20, at 0.5 µM): 49.8% | inhibition ([14]; measured here: with cisplatin IC20, at 5 µM): 99.8% | inhibition ([14]; single agent, at 5 µM): 99.7% | inhibition ([15]; at 0.5 µM): 33.7% (inactive) | inhibition ([15]; measured here: BGB combination, at 0.5 µM): 25.2% | inhibition ([15]; measured here: BGB combination, at 5 µM): 62% | inhibition ([15]; measured here: cisplatin combination, at 0.5 µM): 26.3% | inhibition ([15]; measured here: cisplatin combination, at 5 µM): 66.1% | inhibition ([16]; at 0.5 µM): 38.7% (inactive) | inhibition ([16]; cisplatin combination, at 0.5 µM): 58.9% | inhibition ([16]; cisplatin combination, at 5 µM): 102% | inhibition ([16]; measured here: BGB IC40 combination 0.05 uM, at 0.05 µM): 14.1% | inhibition ([16]; single agent, at 5 µM): 108% | inhibition ([17]; at 0.5 µM): 32.4% (inactive) | inhibition ([17]; cisplatin combo, at 5 µM): 91.3% | inhibition ([17]; measured here: BGB IC40 combination, at 0.05 µM): -15.7% | inhibition ([17]; measured here: combination with cisplatin, at 0.5 µM): 51.1% | inhibition ([17]; single agent, at 5 µM): 92.7%

Nc1ncnc2ccccc12
outcome [1]: inactive | outcome [2]: inactive | outcome [3]: inactive | outcome [4]: inactive | outcome [5]: inactive | outcome [6]: inactive | outcome [8]: inactive | outcome [18]: inactive

CC(=O)O[C@H]1C[C@@H]2CC[C@@H]3[C@H](CC[C@@]4(C)[C@H]3C[C@H]([N+]3(C)CCCCC3)[C@@H]4OC(C)=O)[C@@]2(C)C[C@@H]1[N+]1(C)CCCCC1
outcome [1]: inactive | outcome [2]: inactive | outcome [3]: inactive | outcome [4]: inactive | outcome [5]: inactive | outcome [6]: inactive | outcome [7]: inactive | outcome [18]: inactive | fold change ([19]; stronger effect = lower value, cell number ratio, induced over uninduced): 1.08 (inactive) and 0.979 (inactive) and 0.882 (inactive) | fold change ([19]; measured here: relative caspase fold change +Dox/-Dox): 0.886 and 0.709 and 0.967 | cell count ([19]; measured here: total cells with miR-34 induction, stronger effect = lower value): 10300 and 9210 and 9980 | cell count ([19]; measured here: total cells without miR-34 induction): 9560 and 9410 and 11300 | z-score ([20]; MELAS cybrid survival, CellTiter-Glo 48 h, stronger effect = higher value): -0.0905 (inactive) and -0.925 (inactive) | z-score ([20]; Rieske KO mouse fibroblast survival, CellTiter-Glo 72 h): -1.19 and -0.284
